An excerpt weighted towards active compounds, which were near 12% of everything screened.
G9a block: inhibitors of human histone lysine methyltransferase G9a; Q96KQ7; G9a H3K9 monomethylation, AlphaScreen, 2 h; Potency, µM (top dose mostly 102 µM), without a hit: top-dose activity, negative = inhibition, actives largely listed as inhibitors; actives 8.8% (n = 350,000); AID 504332; further: on the % scale 0 is the no-effect control and ±100 the full control effect; nearly all actives have a fitted effect of over 75% in size
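AlphaScreen read-out: biotin-H3K9 peptide (500 nM) methylation by 20 nM enzyme with 20 uM SAM, 2 h at room temperature after 15 min compound preincubation; anti-monomethyl H3K9 antibody plus donor/acceptor beads, 10 min dark.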
JMJD2A Tudor inh: JMJD2A Tudor domain (human) inhibition; AlphaScreen JMJD2A-Tudor / H3K4me3 peptide binding; Potency, µM (doses to about 114 µM), without a hit: at the highest dose activity change, negative = inhibition, actives largely listed as inhibitors; actives 4.4% (n = 390,000); O75164; further: on the % scale 0 is the no-effect control and ±100 the full control effect; nearly all actives have a fitted effect of over 50% in size
L3MBTL1 block: blocks human L3MBTL1 | AlphaScreen L3MBTL1–H3K9me1 peptide binding | Potency, µM (series often up to 57.1 µM), for inactives: at the top dose activity, negative = inhibition, actives largely listed as inhibitors | Q9Y468 | actives 0.66% (n = 230,000); further: on the % scale 0 is the no-effect control and ±100 the full control effect; nearly all actives have a fitted effect of over 60% in size
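AlphaScreen proximity signal between nickel-chelate acceptor and streptavidin donor beads (final 10 ug/mL) reports binding of 50 nM L3MBTL1 to 75 nM biotin-H3 K9me1 peptide; complex incubated with compounds 30 min at room temperature; cefsulodin titration as control.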
Sfp inh: Sfp phosphopantetheinyl transferase inhibition. Q9F4F7. Biochemical Sfp PPTase activity, qHTS. Potency, µM, inactives show largest response in the series, negative = inhibition, actives largely listed as inhibitors. actives 3.5% (n = 310,000);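 further: the enzyme is Sfp with the accession as filed and its product quenches rhodamine fluorescence; 0% = enzyme reaction without inhibitor and -100% = no enzyme wells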
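With Hepes-Na pH 7.6 buffer containing 10 mM MgCl2, Sfp (15 nM) modified BHQ-2-YbbR (12.5 uM) using rhodamine-CoA (5 uM). Two reads 30 minutes apart at 525/598 nm yielded each well's rate.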
HP1b chromo inh: inhibitors of HP1-beta chromodomain binding to methylated histone tails; AlphaScreen HP1-beta / biotin-H3K9me3 peptide binding; AID 540317; P83916; Potency, µM (titrated, usually from 114 µM), without a hit: at the top dose activity change, negative = inhibition, most hits filed as inhibitors; actives 0.56% (n = 390,000); further: nearly all actives have a fitted effect of over 70% in size
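Compound inhibition of the preformed complex between 50 nM HP1-beta and 50 nM biotinylated H3K9me3 peptide was read by AlphaScreen. Buffer was PBS pH 7.4 with 0.01% Tween-20. Incubations ran 30 min at room temperature, with 10 ug/mL donor/acceptor beads.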
BAZ2B inh: blocks human BAZ2B. AlphaScreen BAZ2B-H3K14Ac peptide displacement. Potency, µM (series often up to 114 µM), without a hit: at the highest dose activity change, negative = inhibition, actives largely listed as inhibitors. actives 4.4% (n = 360,000). AID 504333; further: on the % scale 0 is the no-effect control and ±100 the full control effect; nearly all actives have a fitted effect of over 60% in size
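Complex of BAZ2B and biotin-H3K14Ac (50 nM apiece) forms over 30 min at RT, then faces library compounds up to 110 uM for another 30 min; AlphaScreen beads added, 20 min dark incubation, luminescence read.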
* hit, by the source's call; u = inconclusive; x = no result shown; [ ] = remark or other dose. The call rests on the fitted dose curve; in most records, active means well fitted curve in the direction sought with a large enough effect; inconclusive means small, poorly fitted or top-dose-only effect, or another doubt; inactive means no such curve, though single readings can be large; an effect the other way counts as inactive or inconclusive. Potency means the concentration at half of the fitted maximal effect.

SMILES	G9a block	JMJD2A Tudor inh	L3MBTL1 block	Sfp inh	HP1b chromo inh	BAZ2B inh
CCOc1ccc(C(=O)NCCn2cc(SCC(=O)Nc3cc(C)on3)c3ccccc32)cc1	-7%[59 µM]	-19%	0%	u	19%	79µM*
CCc1cccc(C)c1Nc1c(-c2ccc(SC)cc2)nc2sccn12	14µM*	u	x	x	u	22µM*
COc1ccc(C2C(Oc3ccccc3)C(=O)N2c2cc(C)ccc2C)cc1OC (stereo not drawn)	x	-6%	-5%	4%	35%	1%
NCC(=O)O	x	x	x	-21%	x	x
Cc1ccccc1NC(=O)CSc1nc2ccc(NC(=O)c3ccccc3)cc2s1	2%[59 µM]	6%	x	x	56%	-27%
COc1ccc(-c2noc(CSc3nnc(-c4ccncc4)n3-c3cccc(C)c3)n2)cc1OC	-7%[59 µM]	-23%	x	x	36%	-22%
Cc1ccccc1OCCC(=O)Nc1ccc(N2CCOCC2)cc1N1CCOCC1	45µM*	-23%	-14%	x	3%	0%
CCc1sc(C(C2C(=O)CC(C)(C)CC2=O)C2C(=O)CC(C)(C)CC2=O)cc1[N+](=O)[O-]	x	-12%	-1%	11µM*	35%	u
O=[N+]([O-])c1cc(CN2CCN(c3ccccc3)CC2)c(O)c2ncccc12	u	10µM*	4µM*	24%	18%	3.2µM*
COc1ccccc1NC(=O)CC1Sc2ccc(C(F)(F)F)cc2NC1=O (stereo not drawn)	1%[59 µM]	-10%	x	x	38%	3%
CCOC(=O)C1=C(C)NC(=O)NC1c1ccc(N(C)C)cc1 (stereo not drawn)	u	-35%	-5%	13%	17%	-2%
Cc1ccc(S(=O)(=O)N2CCN(C(=O)CSc3nc4ccccc4c(=O)[nH]3)CC2)cc1	-28%[12.7 µM]	-6%	x	9%	14%	-37%
CCOc1ccccc1Nc1nnc(SCC(=O)Nc2nc(-c3ccc(OC)cc3)cs2)s1	8.9µM*	u	1%	8%	33%	-9%
CC1C/C(=N\Nc2ccc(S(N)(=O)=O)cc2[N+](=O)[O-])CC(C)(C)C1 (stereo not drawn)	14µM*	u	-17%	-5%	u	u
O=C(c1ccc(F)cc1)[C@@H]1[C@@H](C(=O)c2ccccc2)[C@@]2(C(=O)Nc3ccccc32)[C@H]2c3ccccc3C=CN12	7.1µM*	x	-15%	2%	x	u
CN1CCN(C2=Nc3ccccc3Sc3ccc(Cl)cc32)CC1	-48%[59 µM]	x	x	1%	x	x
Cc1ccc(Cl)cc1N1CCN(C(=O)CCS(=O)(=O)c2cc(Br)cc3c2N(C(=O)C2CC2)CC3)CC1	-30%[59 µM]	-18%	x	x	17%	-20%
Cc1cc(C)c2oc(-c3cccc(NC(=O)c4ccco4)c3)nc2c1	-46%[59 µM]	-15%	x	x	32%	-2%
Cc1ccc(S(=O)(=O)NC(=O)c2cc(C)n(CCCn3ccnc3)c2C)cc1	u	56µM*	-5%	18%	36%	32µM*
C/C(=N\NC(=O)c1nnn(-c2nonc2N)c1CN1CCCCCC1)c1ccc(Br)cc1	50µM*	-7%	x	4%	44%	-2%
CCOC(=O)/C(C)=C1\NC(C)(C)Cc2ccccc21	2.5µM*	22µM*	-3%	u	25µM*	18µM*
Cc1cc(NC(=O)CCN2CCC(C(N)=O)CC2)ccc1Br	11%[59 µM]	-12%	x	10%	12%	-5%
C[N+](C)(C)CC/C=C1/c2ccccc2CSc2ccccc21	u	50µM*	-3%	3%	43%	79µM*
O=C(Nc1ccc([N+](=O)[O-])cc1)c1nc[nH]c1C(=O)NC1CCCCC1	20%[59 µM]	-21%	3%	4%	20%	50µM*
O=C(NC1CCCc2ccccc21)c1ccccn1 (stereo not drawn)	-10%	-3%	x	3%	17%	-3%
SMILES	G9a block	JMJD2A Tudor inh	L3MBTL1 block	Sfp inh	HP1b chromo inh	BAZ2B inh
CCOC(=O)c1sc(Nc2ccc(OCC)cc2)nc1C	-2%	-5%	-9%	6%	42%	-39%
C(=C\c1ccccc1)/CSc1nnc(-c2ccncc2)n1Cc1ccco1	u	-29%	-3%	50µM*	-1%	-7%
Cc1cccc(NC(=O)CSc2nnc(CNC(=O)c3ccco3)o2)c1	11µM*	-2%	x	3%	55%	-11%
CC(=O)Nc1ccc(NC(=O)C/C(C)=N/NC(=O)C(=O)Nc2ccc(C)c(Cl)c2)cc1	56µM*	-1%	x	5%	38%	-39%
Cc1ccc(S(=O)(=O)c2nc(-c3ccc(F)cc3)oc2N2CCOCC2)cc1	35µM*	-18%	x	-10%	16%	-32%
CC(C)(C)c1ccc(-c2nnc3sc(-c4ccncc4)nn23)cc1	2.5µM*	-20%	0%	-26%	-20%	11%
Cc1ccc(S(=O)(=O)c2nc(S(C)(=O)=O)sc2N(C)Cc2ccccc2)cc1	-33%[59 µM]	-19%	x	x	45%	-19%
COc1ccccc1-n1cc(-c2ccc(Cl)cc2)[nH]c1=O	56µM*	-22%[57.1 µM]	-10%	-4%	-9%	u
CCCS(=O)(=O)N1CCN(C(=O)c2ccco2)CC1	-24%	-6%	x	14%	22%	9%
Cc1ccc(/C(O)=C2\C(=O)C(=O)N(CCc3c[nH]c4ccccc34)C2c2cccnc2)cc1 (stereo not drawn)	50µM*	u	17%	12%	7%	-4%
COc1ccc(/C=N/NC(=O)Cn2nnc3ccccc32)cc1OC	28%[59 µM]	-14%	-5%	5%	15%	-25%
O=c1oc2ccccc2c(O)c1Cc1cc(Cl)c2cccnc2c1O	x	-36%	56%	26%	25%	32µM*
Brc1ccc(N=NNc2ccccc2)cc1	x	-26%	-17%	-6%	34%	40µM*
O=C(O)CCc1nn2c3ccccc3n(CC(=O)O)c2nc1=O	50µM*	-1%	18%	-2%	22%	2%
COc1cc(-c2nnc(SCCOc3ccc(Cl)cc3C)o2)cc(OC)c1OC	-3%[59 µM]	-22%	x	x	47%	-4%
C=C(C)CSc1nc2sc3c(c2c(=O)n1-c1ccccc1)CCC(C)C3 (stereo not drawn)	0%[59 µM]	-3%	x	x	31%	0%
Cc1ccc(C(C)C)c(OCCN2CCc3ccccc3C2)c1	8%[0.501 µM]	2%	2%[2.29 µM]	2%	49%	16%
Nc1ccc(-c2ncc(-c3ccccc3)o2)cc1	u	u	x	-12%	-15%	28µM*
O=C(COC(=O)c1cc(-c2ccco2)nc2ccccc12)NCc1ccc2c(c1)OCO2	13µM*	-14%	u	-17%	23%	-9%
CCOC(=O)c1cc2c(=O)n3ccccc3nc2n(Cc2ccco2)c1=NC(=O)c1cccc(F)c1	1%[59 µM]	10%	x	x	26%	1%
COc1cc(C2c3c(-c4ccccc4O)n[nH]c3C(=O)N2Cc2ccco2)ccc1OCC(C)C (stereo not drawn)	-31%[59 µM]	u	x	x	13%	u
Nc1ccc(N2CCN(c3ccc(Cl)c(Cl)c3)CC2)cc1	u	45µM*	u	-16%	18µM*	14µM*
CCN(CC)c1ccc(NC(=O)CCCCC(=O)Nc2ccc(N(CC)CC)cc2)cc1	x	-31%	x	x	8%	x

Source: PubChem BioAssay
